Test results published in the supplement of paper PMC6555819.

How the values were obtained:
Experiment in all cases: PBM binding z-score (relative to random genomic background probes); higher = stronger binding; sequences stand for … in GC…GCGATTGACAGCGTAGAATGAAGG
[1] = tested on: PPARg:RXRa DBDmut IVT, anti-RXR (DBD mutation: RXRa K156A/R161A, NR concentration 270 nM, RXRa partner concentration 90 nM)
How it was run: (§1)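 Binding z-scores take random background probes as their reference. They come from custom Agilent 4×180K protein-binding microarrays incubated 1 h with ligand-free nuclear receptor dimers, with antibodies against each partner (one per run) detecting binding. Scanned fluorescence was regression-normalized.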

[2] = tested on: PPARg:RXRa IVT, anti-PPARg (NR concentration 270 nM, RXRa partner concentration 90 nM)
How it was run: as §1

[3] = tested on: PPARg DBDmut:RXRa IVT, anti-PPARg (DBD mutation: PPARg1 K132A/R137A, NR concentration 270 nM, RXRa partner concentration 90 nM)
How it was run: as §1

[4] = tested on: PPARg DBDmut IVT, anti-PPARg (DBD mutation: PPARg1 K132A/R137A, NR concentration 270 nM)
How it was run: as §1

[5] = tested on: PPARg homodimer (NR concentration 180 nM)
How it was run: as §1

[6] = tested on: PXR:RXRa (NR concentration 270 nM, RXRa partner concentration 90 nM)
How it was run: as §1

[7] = tested on: PXR homodimer (NR concentration 270 nM)
How it was run: as §1

[8] = tested on: RARa:RXR (NR concentration 270 nM, RXRa partner concentration 90 nM)
How it was run: as §1

[9] = tested on: RARa homodimer (NR concentration 270 nM)
How it was run: as §1

[10] = tested on: RARb:RXRa (NR concentration 270 nM, RXRa partner concentration 90 nM)
How it was run: as §1

[11] = tested on: RARb homodimer (NR concentration 270 nM)
How it was run: as §1

[12] = tested on: RARg:RXRa (NR concentration 270 nM, RXRa partner concentration 90 nM)
How it was run: as §1

[13] = tested on: RARg homodimer (NR concentration 270 nM)
How it was run: as §1

[14] = tested on: RXRa DBDmut IVT, anti-RXR (DBD mutation: RXRa K156A/R161A, NR concentration 90 nM)
How it was run: as §1

[15] = tested on: RXRa homodimer (NR concentration 180 nM)
How it was run: as §1

[16] = tested on: THRa:RXRa (NR concentration 90 nM, RXRa partner concentration 90 nM)
How it was run: as §1

[17] = tested on: THRa homodimer (NR concentration 90 nM)
How it was run: as §1

[18] = tested on: VDR homodimer (NR concentration 270 nM)
How it was run: as §1

Sequence	PBM binding z-score [1]	PBM binding z-score [2]	PBM binding z-score [3]	PBM binding z-score [4]	PBM binding z-score [5]	PBM binding z-score [6]	PBM binding z-score [7]	PBM binding z-score [8]	PBM binding z-score [9]	PBM binding z-score [10]	PBM binding z-score [11]	PBM binding z-score [12]	PBM binding z-score [13]	PBM binding z-score [14]	PBM binding z-score [15]	PBM binding z-score [16]	PBM binding z-score [17]	PBM binding z-score [18]
TCTTGTAGATCAACAGGAGGTTAAGGAAGATCGA	1.4	0.448	1.51	0.495	0.156	0.485	-0.267	0.702	0.0704	0.516	0.564	0.698	0.308	0.0925	0.861	0.777	-0.373	-0.358
CGAACTAGGTCAGAACCGGACAGTGAAGGATGAT	7.36	7.01	0.829	-0.265	0.564	0.339	-0.0754	0.679	-0.208	2.85	1.76	2.4	3.3	0.258	1.12	1.72	0.00608	-0.191
TCTAGCAGTCCAGAGGGTCACTCAAGAGGTACGG	0.669	0.15	-0.632	-0.476	0.412	1.67	-0.406	2.48	0.0783	2.07	2.78	2.4	1.91	0.0371	2.54	1.79	0.000359	0.904
AATACAGGGTCATCGTAGGCTAGAGTACGCACAG	3.07	3.89	1.38	0.798	1.99	4.52	0.956	4.85	1.03	4.33	3.49	5.66	5.17	3.57	6.87	4.05	1.63	4.03
AGTCAAAGTTCACTCGGTAACGTAAGATTCAGCT	0.841	2.9	1.02	1.36	2.4	4.21	2.5	3.1	1	4.76	3.89	4.91	5.79	4.02	3.83	1.79	-0.0176	4.11
ATATGTCGGTTAAGGGTCATTCAGGTTGGTTCGC	2.75	4.81	2.12	1.06	3.13	5.03	2.46	4.78	2.84	3.31	3.68	4.69	3.43	2.21	4.55	3.42	1.7	4.47
TTACCAAGGTGAAATGTCGTTGATGCACGCCTTG	2.04	2.84	0.312	0.465	0.892	0.271	-0.455	0.706	-0.394	1.44	0.644	0.864	0.648	0.115	1.16	1.82	0.71	-0.183
TAGCCTAGGTCATTGGGTCAGTATAGTACGCATC	4.09	4.95	0.491	0.952	3.71	2.99	0.622	3.67	0.571	4.06	4.17	5.16	5.23	1.87	3.63	3.25	1.84	2.21
CAAACAGGGTCAGCTAGGCCAGAGTAGGGACGGC	2.12	2.9	0.368	0.041	1.74	2.42	0.185	3.18	0.11	3.96	3.2	4.72	4.56	1.83	4.56	2.94	0.733	1.44
CCTACTGGGCCATTCAGATGTCATTGATCATATG	4.47	3.44	-0.00111	0.0316	0.0941	-0.564	-0.799	-0.682	-0.198	0.127	0.108	0.278	0.389	0.148	-0.34	-0.291	-0.95	-0.52
TTACCAAGGTGAGCTGAGGGCGTTGATCCAACTC	1.02	1.45	0.0128	-0.0146	-0.525	3.08	-0.168	1.11	-0.757	1.1	0.362	-0.0631	-0.0832	-0.14	0.126	3.36	0.287	0.247
CATACAGGGTCAGCTAGGCCAGACTAGGGACGGC	1.3	2.37	0.631	0.373	0.901	2.01	0.149	2.36	0.259	3.94	3.19	4.5	4.67	1.37	3.99	3.16	1.06	1.2
TCATATAGGTAAGACAGGTGAAAGTCGGCATCTA	3.27	2.39	0.585	1.03	0.477	0.625	0.645	0.925	1.31	0.61	0.625	0.754	0.411	1.36	1.02	0.828	0.209	0.18
GCGCCTGGGGCATCAGCAGGTTACCATAACTTAA	-0.452	-0.359	-1.03	-1.67	-0.0775	0.0887	-0.879	0.514	-1.02	0.937	0.912	0.748	0.657	-0.312	0.179	0.955	-0.0466	-0.553
